Screening data (PubChem)
Compounds with a hit are over-represented: about 7.9% of the library has one in this group of screens.
LASV entry inh – blocks Lassa virus binding to or entry into cells. Lassa virus pseudotype entry inhibition, cell reporter. Potency, µM (series often up to 37.9 µM), most hits filed as inhibitors. hit rate 1.2% among 300,000. AID 540256; calls by dose curve; tested in HEK293 cells; also: nearly all actives have a fitted effect of over 50% in size
HCV inh – inhibitors of hepatitis C virus infection; Huh7.5.1 HCVcc-Cre infection, luciferase reporter, 44 h; hit rate 3.4% among 340,000; Potency, µM (series often up to 41.8 µM), actives largely listed as inhibitors; AID 651820; active = well fitted inhibition curve with a large enough effect; inconclusive = small, poorly fitted or top-dose-only effect, or another doubt; inactive = no such curve, though single readings can be large or run the other way
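Cells (1,000/well) were plated 4 h before compound, then infected with HCVcc-Cre virus (~0.5 moi). After 44 h further culture, infection was read as luciferase luminescence following a 15 min substrate incubation at room temperature.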
Marburg entry inh – inhibitors of Marburg virus binding or cell entry; Marburg virus pseudotyped entry inhibition, cell reporter; Potency, µM (series often up to 37.8 µM), usual class: inhibitors; hit rate 1.8% among 300,000; calls by dose curve; tested in HEK293 cells
HCMV antiviral – human cytomegalovirus inhibition. HFF cells, HCMV-luciferase reporter, 72 h; stronger effect = lower value. activity change, negative = inhibition, % at 57.5 µM. AID 1259415. hit rate 4.5% among 410,000; in the data active = activity change below about -60%; inconclusive = no clear call, values can overlap the other calls; inactive = above about -39%
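Screen run at 2 compound doses on HFFs infected with reporter HCMV, MOI 1 PFU/cell. Luciferase activity from cell lysates at 72 h post infection gave inhibition relative to buffer-only and Salinomycin wells.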
FMDV inh – foot and mouth disease virus antiviral activity | FMDV antiviral cell-based qHTS | Potency, µM (top dose mostly 57.9 µM), usual class: inhibitors | hit rate 1.2% among 410,000 | AID 1159524; calls by dose curve; tested in HEK293T cells; also: read-out not given here; nearly all actives have a fitted effect of over 45% in size
Numbers stand for hits; 0 = inactive; ? = inconclusive; - = not tested or not shown; ! = not active in a repeat; [ ] = dose if it differs, or a comment.

SMILES	LASV entry inh	HCV inh	Marburg entry inh	HCMV antiviral	FMDV inh
c1ccc(CCn2nnnc2C(c2cccnc2)N2CCN(c3ccccc3)CC2)cc1 (stereo unspecified)	?	0	?	-64	-
CC(C)CCOc1cccc(OCC(=O)Nc2ccncc2)c1	0	?	?	-76.8	0
O=C(CCc1nnc(-c2ccc3c(c2)OCO3)o1)NC(c1cccnc1)C(F)(F)F (stereo unspecified)	0	0	0	0	0
Cc1nnc(-c2ccccc2)c(=O)n1/N=C/c1c(O)ccc2ccccc12	?	?	?	-98.7	0
COc1cc(NC(=O)c2cc(C3CC3)nc3c2c(C)nn3-c2ccc(C)cc2)cc(OC)c1	0	-	-	0	0
O=C(CSc1ccccc1)N1CCN(c2ccccn2)CC1	0	0	0	0	0
COC(=O)c1ccc(CN2C(=O)[C@@]3(CC(C)=CC[C@@H](COc4ccccc4)O3)c3c(Br)cccc32)cc1	0	-	0	-	-
CC(C)(C)c1ccc(C(=O)NCc2cccnc2)cc1	?	0	0	0	0
CC(C)N(C(=O)Cn1cc(SCC(=O)Nc2ccccc2C(F)(F)F)c2ccccc21)C(C)C	0	-	-	0	0
CCc1ccccc1NC(=O)CCC(=O)N1CC(C)Oc2ccc(C)cc21 (stereo unspecified)	0	-	0	0	0
O=C(NCc1ccccc1)Nc1cccn(Cc2ccccc2Cl)c1=O	-	12.6µM	-	?	?
Cc1cc(NC(=O)c2ccc(NC(=O)C3CCCO3)cc2)ccc1Br (stereo unspecified)	-	0	-	-73.6	?
COc1ccc(-c2ccc(-c3nc4c(c(=O)[nH]c(=O)n4Cc4ccccc4)n3C)o2)c([N+](=O)[O-])c1	0	?	0	0	0
Cc1ccc2c(c1)-c1c(cnn1CC(=O)N1CCN(c3cc(C)ccc3C)CC1)CO2	-	-	0	0	?
COCCn1c(-c2ccc(OC(F)(F)C(F)C(F)(F)F)cc2)nc2c1c(=O)[nH]c(=O)n2CC(C)C (stereo unspecified)	2.8µM	0	0	0	?
CC1CC(=O)c2c(cc3c(-c4c(O)cc(O)c5c(O)c6c(cc45)OC(C)CC6=O)c(O)cc(O)c3c2O)O1 (stereo unspecified)	-	4.5µM	-	-	35µM
CCOC(=O)c1c(NC(=O)CN2CCCc3ccccc32)sc(C)c1CC	?	?	?	0	0
O=C(NCCN1C(=O)S/C(=C\c2ccc(OC(F)F)cc2)C1=O)C1=COCCO1	?	11.2µM	?	-	0
N#Cc1cccc(NC(=O)N2CC[C@@]3(CCCN(C(=O)c4ccco4)C3)C2)c1	-	-	-	-	0
COc1ccc(NC(=O)c2oc3c(c2C)-c2nn(Cc4ccccc4Cl)cc2CC3)cc1OC	0	-	-	-64	0
c1ccc(N2CCN(c3ccccc3)C2c2cccnc2)cc1	0	0	0	0	10µM
Cc1cc(OCC(=O)Nc2ccncc2)cc(C)c1Cl	-	12.6µM	-	-63.6	0
Cc1cc(C)c(S(=O)(=O)N2CCN(C(=O)c3ccc4c(c3)OCO4)CC2)c(C)c1	?	?	0	0	0
C/C(=N/OC(=O)c1ccc(C)cc1)C(=O)c1ccc(Br)cc1	-	0	-	0	0
O=C(NCc1nnc2n1CCN(Cc1cc(F)cc(F)c1)CC2)c1cccc(F)c1	-	-	-	-	0
SMILES	LASV entry inh	HCV inh	Marburg entry inh	HCMV antiviral	FMDV inh
O=c1cc(CO)oc(C(Nc2ccccn2)c2ccccc2F)c1O (stereo unspecified)	-	0	-	0	0
COCCOc1nc2c(c(=O)n(C)c(=O)n2C)n1Cc1cccc(OC)c1	0	11.2µM	?	?	?
O=C(COc1ccc(S(=O)(=O)N2CCCC2)cc1Cl)NCc1cccnc1	?	0	0	0	0
Cc1cc(C(=O)NCCCN2CCN(c3cc(Cl)ccc3C)CC2)n(-c2ccccc2)n1	-	?	0	0	?
CC(C)COP(=O)(c1ccc(N(C)C)cc1)C(O)c1ccccc1F (stereo unspecified)	0	3.5µM	0	0	0
FC(F)(F)c1cc(CCN2CCNC[C@@H]2CC2CCCCC2)cc(C(F)(F)F)c1	-	?	-	-99	0
Cc1cccc(NC(=O)Nc2ccccc2)n1	0	0	?	-65	0
COc1ccc(CN2CCN(C(=O)Cn3nc(C)n4cccc4c3=O)CC2)c(OC)c1OC	0	0	0	0	0
O=C(OCn1ncc(Cl)c(Cl)c1=O)c1ccccc1Cl	6.5µM	4µM	4.6µM	-103	10µM
Cc1nn(Cc2ccc(Cl)c(Cl)c2)c(C)c1NC(=O)c1cc(CC(C)C)on1	-	11.2µM	-	0	?
COc1ccccc1CN1CC(C(=O)NCCN(C)CCc2ccccc2)CCC1=O (stereo unspecified)	5.62µM	0	?	0	0
COc1ccccc1NC(=O)CCN1CCCCC1	0	-	-	0	0
O=C(O)c1ccc(S(=O)(=O)NN=Cc2c[nH]c3ccccc23)cc1	-	-	-	0	0
CCn1cc(CN(C)S(=O)(=O)c2cccc([N+](=O)[O-])c2)cn1	0	0	0	0	0
COc1ccc(-c2noc(N3CCC(C(=O)N(C)c4ccccc4C)CC3)n2)cc1	-	11.2µM	-	?	0
COc1ccc(N(C)C(=O)c2cn(CC(C)C)c(=O)c3cc(OC)c(OC)cc23)c(OC)c1	-	0	-	0	0
Cc1cccc(CNc2ncncc2-c2ccc3c(c2)OCO3)c1	-	-	-	-	0
COc1ccccc1NC(=O)c1sc2nc(-c3cc4ccccc4oc3=O)[nH]c(=O)c2c1C	0	-	-	0	0
Cc1ccc(NC(=O)CN(C)S(=O)(=O)c2cccc3cccnc23)cc1C	-	?	-	0	0
CCOC(=O)c1c(NC(=O)c2ccc(S(=O)(=O)N(C)CC3CCCO3)cc2)sc2c1CCN(C)C2 (stereo unspecified)	-	12.6µM	-	0	0
c1ccc(COc2ccc(OCCN3CCCC3)cc2)cc1	0	0	?	0	0
Cc1ccc(OCc2csc(N)n2)cc1	?	0	0	0	0
COCCn1nc2ccccc2c1OC	-	-	-	0	-
O=C1ON=C(c2ccccc2)/C1=C/c1ccco1	0	0	0	0	32µM
Cc1cc2oc(=O)cc(CN3CCN(C/C=C/c4ccccc4)CC3)c2cc1O	-	-	0	0	-
SMILES	LASV entry inh	HCV inh	Marburg entry inh	HCMV antiviral	FMDV inh
CN(C)c1ccc(/C=N/NC(=O)C(=O)/C=C2\NC3(CCCC3)Cc3ccccc32)cc1	?	?	?	-62.8	0
COc1ccccc1NC(=O)CSc1nc(=O)n(CCN2CCOCC2)c2c1CCC2	0	0[8.37 µM]	0	0	0
NC(=O)c1ccsc1NC(=O)COC(=O)Cc1cccc2ccccc12	0	?	7.08µM	0	31.6µM
Cc1ccc(NC(=O)CCCc2c[nH]c3ccccc23)nc1	-	0	-	-98	0
S=C(NCCc1ccccc1)Nc1ccccc1Cl	0	0	0	-64	0
CCC(C)C1=CC(=Nc2c(C)n(C)n(-c3ccccc3)c2=O)C=C(C(C)CC)C1=O (stereo unspecified)	0	?	?	0	0
O=C(NCCCN1CCN(c2ccccc2F)CC1)c1nnc(Cc2ccc(Cl)cc2Cl)o1	0	-	0	0	0
COC(=O)C1=C(C)N(c2cccc(C)c2)C(=O)/C1=C\c1cccs1	0	?	2.8µM	-99	0
COC(=O)C1(C(=O)OC)Cc2conc2[C@@H]1c1ccccc1	-	-	0	-	-
CC(C)(C)C(=O)Cn1ncc(Cl)c(Cl)c1=O	-	?	-	-100	?
O=C(NCCO)c1cccc2c1C(=O)c1ccccc1-2	0	0	0	0	0
Fc1ccccc1COc1ccc(Br)cc1CNCc1cccnc1	?	?	?	0	?
